# Screening data from PubChem BioAssay.
# An excerpt weighted towards active compounds, which were near 1.4% of everything screened.
# ugtP null kill: compounds lethal to S. aureus RN4220 ugtP deletion mutant. 330,000 tested, 0.54% active. growth inhibition, % (concentration not given with the values). AID 1259309. OD600 growth, 16 h; in the data active = growth inhibition above about 68%;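 also: plate controls were untreated wells for no effect and antibiotic for full effect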
# PfHsp40 yeast: restores yeast growth despite PfHsp40 toxicity. S. cerevisiae expressing PfHsp40, growth rescue, ATP luminescence. growth rescue, % at 12.5 µM. 340,000 tested, 0.68% active. AID 504582; in the data active = growth rescue above about 28%, passing the limit was not always enough; inconclusive = no clear call, values can overlap the other calls;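 also: yeast W303a lacking pdr1 and pdr3 grown in galactose medium; growth measured after three days at 30 °C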
# Y pestis TopoI: blocks Yersinia pestis topoisomerase I activity | 360,000 tested, 0.064% active | Y. pestis Topo-I cleavage product accumulation, plate reader | activity, % at 10 µM; in the data active = activity above about 50%, passing the limit was not always enough; inconclusive = no clear call, values can overlap the other calls
# PrP 5UTR inh: inhibition of PrP 5' UTR reporter expression | cell-based PrP 5' UTR mRNA reporter, plate reader | inhibition, % (concentration not given with the values) | 340,000 tested, 0.35% active | AID 488862; in the data active = inhibition above about 52%; also: 0 = median of the neutral control wells
# BJeLR viability: BJeLR cell viability loss. 300,000 tested, 0.17% active. BJeLR (HRASV12) viability, CellTiter-Glo ATP luminescence, 48 h. inhibition, % (test concentration not listed); in the data active = inhibition above about 50%; inconclusive = no clear call, values can overlap the other calls
# RN4220 kill: S. aureus RN4220 growth inhibition; AID 1259311; 330,000 tested, 0.33% active; inhibition, % (test concentration not listed); OD600, 16 h; in the data active = inhibition above about 85%;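 also: plate controls were untreated cells for no effect and reference antibiotic for full effect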
# Starred values were filed as active, the others as inactive; u = inconclusive; x = not tested or not shown.
SMILES,ugtP null kill,PfHsp40 yeast,Y pestis TopoI,PrP 5UTR inh,BJeLR viability,RN4220 kill
COc1cc(OC)c(C2SCCS2)c(OC)c1,-2,0,1,-9,-1,-1
O=c1cc(CSc2ccc(Cl)cc2)nc(-c2ccccn2)[nH]1,x,325*,9,21,19,x
CN(C)S(=O)(=O)Oc1cccc(C(=O)Nc2cccc(Cl)c2)c1,2,0,-3,-48,12,3
CCOC(=O)c1ccc(-c2c(-c3ccc4c(c3)OCO4)noc2-c2ccsc2)cc1F,96*,-1,4,-28,2,-10
CC(C)[C@@H]1CN=C(N)N1C[C@@H]1CCCN1C[C@H](C)N1C[C@@H](Cc2ccccc2)N(CCc2ccc(Cl)c(Cl)c2)C1=N,100*,4,-10,0,x,101*
N#Cc1c(NC(=S)NC(=O)Cc2cccs2)sc2c1CCCCC2,87*,0,5,-19,0,-5
Cc1ccc(CN2C3c4ccccc4CC3OCCS2(=O)=O)cc1 (stereo not drawn),20,x,x,x,x,10
CCOC(=O)c1ccc(N2C(=O)CC(N(C)CCc3ccc(OC)c(OC)c3)C2=O)cc1 (stereo not drawn),-2,558*,14,-3,11,-6
COC1CC(OC2CCC3(C)C(CCC4C3CCC3(C)C(C5=CC(=O)OC5)C(OC(C)=O)CC43O)C2)OC(C)C1OC1OC(COC2OC(CO)C(O)C(O)C2O)C(O)C(O)C1O (stereo not drawn),x,x,x,x,51*,x
N=c1c2c(-c3ccccc3)c(-c3ccccc3)n(Cc3ccco3)c2ncn1CCCn1ccnc1,8,235*,10,-20,52*,-5
CCc1ccc(OCC(=O)NNC(=S)NC(=O)C2CCCCC2)c(Br)c1,4,9,1,0,-12,31
C[C@]12C(=O)N(c3ccc(F)cc3)C(=O)N1[C@H]1c3ccccc3OC[C@@H]1[C@H]2c1ccccc1,-12,94*,1,-6,x,-24
O=C1C=C(c2ccc(F)cc2OCc2ccccc2)CC(c2ccc(F)cc2)C1 (stereo not drawn),5,x,x,x,x,-3
O=C(NNC1=C(C(=O)C(F)(F)F)CCC1)c1cccc(Cl)c1,99*,54*,-7,-27,6,100*
COc1cc2c(cc1OC)C(=O)N1C3c4cc(C)ccc4OCC3C(c3ccccc3)[C@]1(C)C(=O)N2 (stereo partly drawn),8,x,x,x,x,-2
Cc1ccc(CSC2=Nc3ccccc3C3=NC(=O)CN23)cc1,7,0,157*,-1,6,-1
N#CC(C#N)=c1ccc2c(c1)N1C3=C(CCCC3)CC3CCCCC31N=2 (stereo not drawn),92*,1,8,-3,19,91*
CCCCCc1ccc(-c2ccc(/C=C/C(=O)O)cc2)nc1,16,0,-1,46,-4,17
C[C@@H]1CN([C@H](C)CO)C(=O)c2cc(NS(=O)(=O)c3cn(C)cn3)ccc2O[C@@H]1CN(C)S(C)(=O)=O,-5,0,0,-29,x,-10
COc1ccc(S(=O)(=O)N(C)CC2Oc3c(NC(=O)Nc4ccc5c(c4)OCO5)cccc3C(=O)N(C(C)CO)CC2C)cc1 (stereo not drawn),-1,x,x,x,x,1
Cn1nnnc1SCC1=C(C(=O)O)N2C(=O)[C@@H](NC(=O)[C@H](O)c3ccccc3)[C@H]2SC1,x,-1,9,10,7,x
O=C(COc1ccc2ccccc2c1)Nc1nccs1,1,-1,3,-19,-3,10
Cc1ccccc1NC(=S)NC(=O)CCc1ccccc1,85*,7,13,-9,-4,3
Cc1ccc(O)c(C2=NNC(O)(C(F)(F)F)C2)c1 (stereo not drawn),x,39*,2,2,4,x
CCN1C(=O)[C@H]2[C@@H](c3ccc(C)cc3)N3C(=O)N(c4ccccc4)C(=O)[C@@]3(CC)[C@H]2C1=O,x,35*,-6,-19,3,x
SMILES,ugtP null kill,PfHsp40 yeast,Y pestis TopoI,PrP 5UTR inh,BJeLR viability,RN4220 kill
Cc1cccc(N2CCc3c2nc2ccc(Br)cc2c3N)c1,100*,2,-31,-28,-1,99*
O=C(NCCO)c1c(-c2ccc3c(c2)OCO3)noc1-c1ccsc1,x,1,-8,-7,x,x
Oc1ccc(Cl)cc1Cc1cc(Cl)ccc1O,86*,234*,-16,-3,3,94*
Cc1ccc2[nH]c(-c3cccc(F)c3)cc(=O)c2c1,-5,-2,3,60*,33,6
C=CCC(CC(=O)NCCO)C(=O)NC(COC(=O)C(CC=C)CC(=O)OC(C)(C)C)c1ccccc1 (stereo not drawn),1,x,x,x,x,4
COc1cc(NS(=O)(=O)c2ccc(Nc3nc(-c4ccccn4)cs3)cc2)nc(OC)n1,90*,1,-13,-21,2,-3
S=C1NCC(c2ccccc2)N1CCCCC1CCCCC1 (stereo not drawn),34,x,x,x,x,14
Fc1ccccc1COc1ccc(Br)cc1CNCc1ccncc1,-7,242*,28,-9,-6,5
